Bioassay records deposited in PubChem by The Scripps Research Institute Molecular Screening Center.
An excerpt weighted towards active compounds, which were near 1.1% of everything screened.
PKA-R1A act: activators of PKA-R1A complex | P00514+P68181 | 0.083% of 340,000 active | PKA-R1A dissociation, Cy5-IP20 fluorescence polarization; scaled: DMSO 0%, 113 µM cGMP 100% | activation, % at 11.4 µM;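 active = percent activation above the mean of all tested compounds plus 3 SD, cut at about 19% in these data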;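 also: higher means more PKAc released from R1A so a rise in polarization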
MsrA inh: bovine MsrA inhibition; purified bovine MsrA, absorbance read-out; inhibition, % at 15.5 µM; 0.75% of 360,000 active; in the data active = inhibition above about 4.5%;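 also: 0% = vehicle wells with enzyme and 100% = reference inhibitor wells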
bovine MsrA act: activators of bovine methionine sulfoxide reductase A; 0.3% of 360,000 active; activation, % at 10.6 µM; AID 602163; purified bovine MsrA, absorbance read-out; in the data active = activation above about 7.5%;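 also: 0% = vehicle and 100% = reference activator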
PKA-R2B activ: PKA-R2B complex activation | P22694+P31323 | PKA-R2B holoenzyme dissociation, Cy5-IP20 fluorescence polarization; R2B truncated from residue 108, S112A mutant; 0% DMSO only, 100% 113 µM cGMP | activation, % at 11.4 µM | 0.079% of 340,000 active;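 active = activation above a cutoff set at the mean over all compounds plus 3 SD, cut at about 18% in these data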;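 also: higher means more holoenzyme dissociation and a rise in polarization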
Target sequence (P31323 whole entry, looked up, other chains not shown, the tested form may be a part): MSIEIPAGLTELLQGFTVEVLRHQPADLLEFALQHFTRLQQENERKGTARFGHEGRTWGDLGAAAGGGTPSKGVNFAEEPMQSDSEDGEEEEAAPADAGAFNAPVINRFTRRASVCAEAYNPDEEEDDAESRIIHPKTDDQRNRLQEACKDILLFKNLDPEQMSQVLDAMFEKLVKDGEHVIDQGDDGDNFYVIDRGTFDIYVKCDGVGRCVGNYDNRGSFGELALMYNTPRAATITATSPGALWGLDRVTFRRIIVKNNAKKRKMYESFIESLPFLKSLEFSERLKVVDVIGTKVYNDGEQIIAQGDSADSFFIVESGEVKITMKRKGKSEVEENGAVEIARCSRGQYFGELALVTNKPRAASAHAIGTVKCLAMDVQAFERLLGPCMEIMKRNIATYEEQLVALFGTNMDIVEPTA
Numbers without * were called inactive; x = no result shown.

SMILES	PKA-R1A act	MsrA inh	bovine MsrA act	PKA-R2B activ
Cn1c(=NC(=O)c2ccc(S(=O)(=O)N3CCCc4ccccc43)cc2)sc2cc(S(C)(=O)=O)ccc21	4	1	-5	-9
O=P(CCCCCCCCCP(=O)(c1ccccc1)c1ccccc1)(c1ccccc1)c1ccccc1	-5	1	5	-4
COc1ccc(N(CC(=O)N/N=C/c2ccc(N(C)C)cc2)S(=O)(=O)c2ccccc2)cc1	-6	4.6*	-3	-3
CC1CN(c2nn3c(=O)c4ccccc4nc3c3ccccc23)CC(C)O1 (stereo unspecified)	-2	1	9.7*	-3
CS(=O)(=O)c1ccc2nc(NC(=O)c3ccc(Cn4cc(Br)cn4)o3)sc2c1	-19	5.4*	-7	-13
Nc1nc(=S)c2ncn(C3CCCCC3)c2[nH]1	2	4.6*	3	-2
CCOC(=O)c1[nH]c2ccc(OC)cc2c1NC(=O)/C=C/c1ccc2c(c1)OCO2	4	-1	-4	2
CCOc1ccc(-c2nnc(-c3cccs3)o2)cc1	-7	0	-1	2
O=c1[nH]cnc2c1C(c1ccc(Cl)cc1)c1c(nc[nH]c1=O)O2	19*	x	-13	-3
O=C(CSc1nc2c(c(C(F)(F)F)n1)CCc1ccccc1-2)NCc1ccco1	8	1	-1	1
N#CCOC(=O)/C=C/c1ccc2c(c1)OCO2	4	7.0*	-6	7
O=C1CC(C(=O)Nc2ccc(Br)cc2)S/C(=N\N=C\c2ccco2)N1 (stereo unspecified)	-5	2	-14	-3
CCOc1ccc(NC(=O)c2ccc3[nH]c(=O)c(=O)[nH]c3c2)cc1	-16	4.6*	-3	-2
COc1ccccc1C1C(C(N)=O)=C(C)Nc2nc(-c3ccccc3Cl)nn21 (stereo unspecified)	-13	0	-2	-4
O=C(COC(=O)c1cc(-c2ccc(Cl)s2)nc2ccccc12)NCc1ccco1	1	4.6*	-3	-7
O=c1nc(/C=C/c2ccc(O)c(O)c2)oc2ccccc12	-1	x	-5	1
COc1ccc(C(=O)c2c(C(F)(F)F)oc3c2C(=O)c2ccccc2C3=O)cc1OC	6	47*	1	-8
CN1OC[C@@H]2CN(C(=O)c3ccc(C#N)cc3)[C@H](c3cccc(Br)c3)C[C@@H]21	x	-1	x	x
CCOC(=O)CN1N=C(/C=C/c2ccc(OC)cc2)CCC1=O	-2	6.1*	-10	3
CCCCNC(=O)C[C@H]1C[C@@]2(C(=O)OC)C(=C[C@H](COCc3ccccc3)O[C@@H]2C)N(CCC2=CCCCC2)C1=O	x	-1	x	x
CCOc1ccc(OCCC(=O)N(CC)CC(=O)Nc2ccccc2C(F)(F)F)cc1	5	1	0	3
COc1ccccc1NC(=O)c1cc2c(CO)cnc(C)c2oc1=Nc1cccc(C(N)=O)c1	-3	0	-3	-5
CNC(=O)CSc1nc2nc(C)cc(C)n2n1	-13	0	-2	8
COc1ccc(C(CC(=O)N2CCCC2)c2c(OC)cc(OC)c3c(-c4ccccc4)cc(=O)oc23)cc1 (stereo unspecified)	4	0	9.0*	-2
O=C1c2cccc3c([N+](=O)[O-])ccc(c23)C(=O)N1Cc1cccnc1	-5	7.9*	-6	-6
SMILES	PKA-R1A act	MsrA inh	bovine MsrA act	PKA-R2B activ
O=C(Nc1ccccc1F)c1coc(=O)c(Br)c1	2	3	-7	-12
O=C(/C=C/c1ccc2c(c1)OCO2)Nc1nc(-c2ccccc2)cs1	-5	4.8*	-3	-10
COc1cc(/C=N/NC(=O)c2cccc(N3CCCC3=O)c2)ccc1O	9	5.4*	-4	0
COc1ccc(C2C3=C(CC(c4ccco4)CC3=O)Nc3ccccc3N2C(C)=O)cc1 (stereo unspecified)	1	5.3*	-4	-5
COc1cc(C(=O)C(=O)N2CCN(c3ccccc3)CC2)cc2ccccc12	x	3	x	x
O=C1C(Cl)=C(NCCN2CCCCC2)C(=O)c2ccccc21	-8	x	18*	4
N#C/C(=C\c1ccco1)C(=O)NCC1CCCO1 (stereo unspecified)	3	7.0*	-6	-4
COc1ccc(C(=O)N/C(=C\c2cccs2)c2nc3ccccc3[nH]2)cc1OC	-2	6.0*	-4	-2
COc1cc(OC)c(-c2sc(Nc3ccccc3)n[n+]2-c2ccc(F)cc2)cc1OC	-2	4.6*	-11	-6
COc1ccc(/C=C\c2nc(=O)c3ccccc3o2)cc1	0	4.7*	-5	-5
CN1C(=O)N(CC(=O)N2CCN(c3ncccn3)CC2)C(=O)C12CCCCC2	-1	0	-2	10
COc1ccc(NC2=CC(=O)CC(C)(C)C2)cc1	-1	3	-2	-7
Cc1cc(N2CCN(C(=O)OC(C)(C)C)C[C@@H]2C)ccc1N1CCS(=O)(=O)CC1	x	0	x	x
